# Several values for one entry are separate records, joined by “and”; a condition that tells them apart may be missing. Equal values may be shown once. Read-outs that look alike come from different tables or passages of the source.
# Assays:
# PDGFRB = conditions: concentration: 1 μM, replicates: in singlicate, n = 1
# PDPK1 = conditions: concentration: 1 μM, replicates: in singlicate, n = 1
# PFTAIRE2 = conditions: concentration: 1 μM, replicates: in singlicate, n = 1
# PFTK1 = test system: T1, PFTK1; conditions: concentration: 1 μM, replicates: in singlicate, n = 1
# T1 construct: gene CDK14
# PHKG1 = conditions: concentration: 1 μM, replicates: in singlicate; n = 1
# PHKG2 = conditions: concentration: 1 μM, replicates: in singlicate, n = 1
# PIK3C2B = conditions: concentration: 1 μM, replicates: in singlicate, n = 1
# PIK3C2G = conditions: concentration: 1 μM, replicates: in singlicate, n = 1
# PIK3CA = conditions: concentration: 1 μM, replicates: in singlicate; n = 1
# PIK3CB = conditions: concentration: 1 μM, replicates: in singlicate, n = 1
# PIK3CD = conditions: concentration: 1 μM, replicates: in singlicate, n = 1
# PIK3CG = conditions: concentration: 1 μM, replicates: in singlicate, n = 1
# PIK4CB = test system: T2, PIK4CB; conditions: concentration: 1 μM, replicates: in singlicate, n = 1
# T2 construct: gene PI4KB
# PIKFYVE = conditions: concentration: 1 μM, replicates: in singlicate, n = 1
# PIM1 = conditions: concentration: 1 μM, replicates: in singlicate, n = 1
# PIM2 = conditions: concentration: 1 μM, replicates: in singlicate, n = 1
# PIM3 = conditions: concentration: 1 μM, replicates: in singlicate; n = 1
# PIP5K1A = conditions: concentration: 1 μM, replicates: in singlicate; n = 1
# PIP5K1C = conditions: concentration: 1 μM, replicates: in singlicate, n = 1
# PIP5K2B = conditions: concentration: 1 μM, replicates: in singlicate; n = 1
# 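Also: KINOMEscan kinase panel screen.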
compound,measurement,setting,value
Cl.Cl.c1ccc(-c2cc3ccncc3cc2OC2CCNCC2)cc1 [GSK1122999],%Inh,PDGFRB,42%
same,%Inh,PDPK1,0%
same,%Inh,PFTAIRE2,34%
same,%Inh,PFTK1,12%
same,%Inh,PHKG1,2%
same,%Inh,PHKG2,0%
same,%Inh,PIK3C2B,7%
same,%Inh,PIK3C2G,0%
same,%Inh,PIK3CA,4%
same,%Inh,PIK3CB,26%
same,%Inh,PIK3CD,30%
same,%Inh,PIK3CG,3%
same,%Inh,PIK4CB,0%
same,%Inh,PIKFYVE,0%
same,%Inh,PIM1,25%
same,%Inh,PIM2,0%
same,%Inh,PIM3,39%
same,%Inh,PIP5K1A,0%
same,%Inh,PIP5K1C,25%
same,%Inh,PIP5K2B,10%
CN1c2ccc(-c3ccc(C(=O)NCCO)cc3)cc2-c2[nH]ncc2S1(=O)=O,%Inh,PDGFRB,11%
same,%Inh,PDPK1,17%
same,%Inh,PFTAIRE2,0%
same,%Inh,PFTK1,0%
same,%Inh,PHKG1,0%
same,%Inh,PHKG2,41%
same,%Inh,PIK3C2B,0%
same,%Inh,PIK3C2G,8%
same,%Inh,PIK3CA,0%
same,%Inh,PIK3CB,0%
same,%Inh,PIK3CD,10%
same,%Inh,PIK3CG,0%
same,%Inh,PIK4CB,0%
same,%Inh,PIKFYVE,0%
same,%Inh,PIM1,10%
same,%Inh,PIM2,5%
same,%Inh,PIM3,24%
same,%Inh,PIP5K1A,0%
same,%Inh,PIP5K1C,41%
same,%Inh,PIP5K2B,0%
O=c1cc(N2CCOCC2)nc2n(Cc3cccc(Cl)c3)ccn12 [GSK2296823],%Inh,PDGFRB,15%
same,%Inh,PDPK1,0%
same,%Inh,PFTAIRE2,14%
same,%Inh,PFTK1,18%
same,%Inh,PHKG1,0%
same,%Inh,PHKG2,0%
same,%Inh,PIK3C2B,6%
same,%Inh,PIK3C2G,0%
same,%Inh,PIK3CA,0%
same,%Inh,PIK3CB,98.5%
same,%Inh,PIK3CD,68%
same,%Inh,PIK3CG,0%
same,%Inh,PIK4CB,2%
same,%Inh,PIKFYVE,0%
same,%Inh,PIM1,0%
same,%Inh,PIM2,0%
same,%Inh,PIM3,0%
same,%Inh,PIP5K1A,0%
same,%Inh,PIP5K1C,8%
same,%Inh,PIP5K2B,11%
COc1ccc(-c2nc3n(c2-c2ccncc2)CCC3)cc1 [SKF-104493],%Inh,PDGFRB; 1 µM,5% and 23%
same,%Inh,PDPK1; 1 µM,21% and 0%
same,%Inh,PFTAIRE2; 1 µM,29% and 9%
same,%Inh,PFTK1; 1 µM,0% and 34%
same,%Inh,PHKG1,0%
same,%Inh,PHKG2; 1 µM,0% and 20%
same,%Inh,PIK3C2B; 1 µM,13% and 0%
same,%Inh,PIK3C2G; 1 µM,19% and 0%
same,%Inh,PIK3CA,0%
same,%Inh,PIK3CB; 1 µM,19% and 0%
same,%Inh,PIK3CD; 1 µM,5% and 25%
same,%Inh,PIK3CG; 1 µM,11% and 1%
same,%Inh,PIK4CB; 1 µM,0% and 10%
same,%Inh,PIKFYVE; 1 µM,11% and 0%
same,%Inh,PIM1; 1 µM,0% and 50%
same,%Inh,PIM2; 1 µM,2% and 0%
same,%Inh,PIM3,0%
same,%Inh,PIP5K1A,27%
same,%Inh,PIP5K1C; 1 µM,25% and 5%
same,%Inh,PIP5K2B,0%
CCc1nc(-c2cccc(N(C)S(=O)(=O)c3ccccc3)c2)c(-c2ccnc(Nc3ccc(N4CCN(C(C)=O)CC4)nc3)n2)s1 [GSK1645895],%Inh,PDGFRB,32%
same,%Inh,PDPK1,0%
same,%Inh,PFTAIRE2,25%
same,%Inh,PFTK1,20%
same,%Inh,PHKG1,0%
same,%Inh,PHKG2,0%
same,%Inh,PIK3C2B,0%
same,%Inh,PIK3C2G,0%
same,%Inh,PIK3CA,0%
same,%Inh,PIK3CB,0%
same,%Inh,PIK3CD,0%
same,%Inh,PIK3CG,4%
same,%Inh,PIK4CB,10%
same,%Inh,PIKFYVE,0%
same,%Inh,PIM1,17%
same,%Inh,PIM2,0%
same,%Inh,PIM3,11%
same,%Inh,PIP5K1A,0%
same,%Inh,PIP5K1C,0%
same,%Inh,PIP5K2B,0%
Cn1ccc2ncnc(Oc3ccc(NC(=O)Nc4cccnc4)c(Cl)c3)c21,%Inh,PDGFRB,99.7%
same,%Inh,PDPK1,0%
same,%Inh,PFTAIRE2,10%
same,%Inh,PFTK1,0%
same,%Inh,PHKG1,15%
same,%Inh,PHKG2,0%
same,%Inh,PIK3C2B,6%
same,%Inh,PIK3C2G,19%
same,%Inh,PIK3CA,4%
same,%Inh,PIK3CB,3%
same,%Inh,PIK3CD,8%
same,%Inh,PIK3CG,7%
same,%Inh,PIK4CB,0%
same,%Inh,PIKFYVE,0%
same,%Inh,PIM1,1%
same,%Inh,PIM2,0%
same,%Inh,PIM3,0%
same,%Inh,PIP5K1A,0%
same,%Inh,PIP5K1C,1%
same,%Inh,PIP5K2B,35%
O=C(Nc1ccccc1)Nc1ccc(Oc2ccc3nccn3n2)cc1,%Inh,PDGFRB,99%
same,%Inh,PDPK1,0%
same,%Inh,PFTAIRE2,0%
same,%Inh,PFTK1,0%
same,%Inh,PHKG1,0%
same,%Inh,PHKG2,5%
same,%Inh,PIK3C2B,0%
same,%Inh,PIK3C2G,0%
same,%Inh,PIK3CA,0%
same,%Inh,PIK3CB,0%
same,%Inh,PIK3CD,0%
same,%Inh,PIK3CG,0%
same,%Inh,PIK4CB,0%
same,%Inh,PIKFYVE,5%
same,%Inh,PIM1,0%
same,%Inh,PIM2,6%
same,%Inh,PIM3,0%
same,%Inh,PIP5K1A,4%
same,%Inh,PIP5K1C,25%
same,%Inh,PIP5K2B,7%
FC(F)(F)c1ccc(-c2cc(-c3c[nH]nc3-c3ccccn3)ccn2)cc1 [GW599550],%Inh,PDGFRB,30%
same,%Inh,PDPK1,5%
same,%Inh,PFTAIRE2,20%
same,%Inh,PFTK1,19%
same,%Inh,PHKG1,0%
same,%Inh,PHKG2,21%
same,%Inh,PIK3C2B,0%
same,%Inh,PIK3C2G,0%
same,%Inh,PIK3CA,3%
same,%Inh,PIK3CB,0%
same,%Inh,PIK3CD,0%
same,%Inh,PIK3CG,1%
same,%Inh,PIK4CB,0%
same,%Inh,PIKFYVE,22%
same,%Inh,PIM1,19%
same,%Inh,PIM2,0%
same,%Inh,PIM3,51%
same,%Inh,PIP5K1A,18%
same,%Inh,PIP5K1C,74%
same,%Inh,PIP5K2B,17%
COc1ccc(NC(=O)Nc2ccc(C)c(-c3ccc(C(=O)Nc4ccncc4)cc3)c2)cc1 [GSK1398475],%Inh,PDGFRB,100%
same,%Inh,PDPK1,0%
same,%Inh,PFTAIRE2,20%
same,%Inh,PFTK1,24%
same,%Inh,PHKG1,0%
same,%Inh,PHKG2,0%
same,%Inh,PIK3C2B,0%
same,%Inh,PIK3C2G,0%
same,%Inh,PIK3CA,0%
same,%Inh,PIK3CB,0%
same,%Inh,PIK3CD,0%
same,%Inh,PIK3CG,0%
same,%Inh,PIK4CB,0%
same,%Inh,PIKFYVE,0%
same,%Inh,PIM1,0%
same,%Inh,PIM2,0%
same,%Inh,PIM3,3%
same,%Inh,PIP5K1A,0%
same,%Inh,PIP5K1C,17%
same,%Inh,PIP5K2B,0%
Fc1cccc(COc2ccc(Nc3ncnc4cc[nH]c34)cc2Cl)c1,%Inh,PDGFRB,25%
same,%Inh,PDPK1,4%
same,%Inh,PFTAIRE2,17%
same,%Inh,PFTK1,12%
same,%Inh,PHKG1,0%
same,%Inh,PHKG2,7%
same,%Inh,PIK3C2B,32%
same,%Inh,PIK3C2G,17%
same,%Inh,PIK3CA,0%
same,%Inh,PIK3CB,32%
same,%Inh,PIK3CD,17%
same,%Inh,PIK3CG,9%
same,%Inh,PIK4CB,12%
same,%Inh,PIKFYVE,0%
same,%Inh,PIM1,26%
same,%Inh,PIM2,13%
same,%Inh,PIM3,34%
same,%Inh,PIP5K1A,0%
same,%Inh,PIP5K1C,0%
same,%Inh,PIP5K2B,16%
COC(=O)c1c(-c2ccccc2)c2cc(Cl)ccc2c(=O)n1Cc1ccc(S(C)(=O)=O)cc1,%Inh,PDGFRB,78%
same,%Inh,PDPK1,16%
same,%Inh,PFTAIRE2,0%
same,%Inh,PFTK1,11%
same,%Inh,PHKG1,4%
same,%Inh,PHKG2,0%
same,%Inh,PIK3C2B,10%
same,%Inh,PIK3C2G,24%
same,%Inh,PIK3CA,10%
same,%Inh,PIK3CB,21%
same,%Inh,PIK3CD,34%
same,%Inh,PIK3CG,25%
same,%Inh,PIK4CB,46%
same,%Inh,PIKFYVE,0%
same,%Inh,PIM1,1%
same,%Inh,PIM2,16%
same,%Inh,PIM3,2%
same,%Inh,PIP5K1A,16%
same,%Inh,PIP5K1C,0%
same,%Inh,PIP5K2B,49%

# — publication PMC5540273 (PLoS ONE, 2017)
